Measurements taken from article PMC5540273 (PLoS ONE, 2017).

Tests used:
Settings in all cases: concentration: 1 μM, replicates: in singlicate; n = 1
PRKR = test system: T1, PRKR
T1 construct: gene EIF2AK2

PRKX = test system: PRKX
PRP4 = test system: PRP4
PYK2 = test system: T2, PYK2
T2 construct: gene PTK2B

QSK = test system: QSK
RAF1 = test system: RAF1
RET = test system: RET
RIOK1 = test system: RIOK1
RIOK2 = test system: RIOK2
RIOK3 = test system: RIOK3
RIPK1 = test system: RIPK1
RIPK2 = test system: RIPK2
RIPK4 = test system: RIPK4
RIPK5 = test system: RIPK5
ROCK1 = test system: ROCK1
ROCK2 = test system: ROCK2
ROS1 = test system: ROS1
[1] = test system: RPS6KA4(Kin.Dom.1-N-terminal)
[2] = test system: RPS6KA4(Kin.Dom.2-C-terminal)
[3] = test system: RPS6KA5(Kin.Dom.1-N-terminal)
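Also: KINOMEscan kinase panel screen.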

SMILES | %Inh (PRKR) | %Inh (PRKX) | %Inh (PRP4) | %Inh (PYK2) | %Inh (QSK) | %Inh (RAF1) | %Inh (RET) | %Inh (RIOK1) | %Inh (RIOK2) | %Inh (RIOK3) | %Inh (RIPK1) | %Inh (RIPK2) | %Inh (RIPK4) | %Inh (RIPK5) | %Inh (ROCK1) | %Inh (ROCK2) | %Inh (ROS1) | %Inh [1] | %Inh [2] | %Inh [3]
CN1CCC(n2cnc(-c3ccc(F)cc3)c2-c2ccnc(NC3CCNCC3)n2)CC1 [SB-229482] | 0% | 0% | 0% | 11% | 0% | 46% | 20% | 25% | 8% | 22% | 0% | 0% | 45% | 7% | 35% | 25% | 0% | 14% | 0% | 1%
COc1ccc(Nc2nccc(N3CCC(NC(=O)Nc4ccc5c(c4)OCO5)C3)n2)cc1 (stereo not shown) [GSK1379745] | 0% | 19% | 23% | 27% | 8% | 22% | 9% | 28% | 5% | 35% | 0% | 0% | 0% | 0% | 12% | 9% | 34% | 13% | 0% | 0%
COC(=O)c1cccc(NC(=O)NCCNc2ccnc(Nc3ccc(F)cc3)n2)c1 [GSK1379883] | 0% | 4% | 46% | 0% | 0% | 11% | 0% | 23% | 0% | 31% | 22% | 0% | 2% | 0% | 25% | 5% | 17% | 23% | 0% | 22%
CCCc1ccc(S(=O)(=O)NC2CCN(c3ccnc(Nc4ccc(OC)cc4)n3)C2)cc1 (stereo not shown) [GSK1379737] | 0% | 0% | 60% | 10% | 0% | 0% | 28% | 0% | 0% | 0% | 0% | 0% | 0% | 0% | 12% | 28% | 5% | 4% | 0% | 0%
Fc1cccc(COc2ccc(Nc3ncnc4cc[nH]c34)cc2Cl)c1 | 0% | 19% | 34% | 2% | 9% | 4% | 5% | 21% | 15% | 20% | 13% | 25% | 16% | 33% | 0% | 0% | 35% | 9% | 11% | 2%
CC(C)(C)c1ccc(-n2cnc3c(N)ncnc32)cc1 [SKF-97263] | 0% | 19% | 7% | 4% | 0% | 0% | 8% | 22% | 26% | 23% | 1% | 0% | 16% | 14% | 0% | 0% | 15% | 0% | 2% | 19%
CNc1nccc(-c2c(-c3ccc(F)cc3)ncn2CCCN2CCOCC2)n1 [SB-222516] | 0% | 0% | 0% | 4% | 19% | 0% | 7% | 25% | 0% | 24% | 9% | 0% | 33% | 0% | 4% | 0% | 3% | 27% | 1% | 8%
O=C(CCO)NCCn1ccc2ncnc(Nc3ccc(Oc4cccc(C(F)(F)F)c4)c(Cl)c3)c21 | 0% | 0% | 8% | 0% | 0% | 0% | 0% | 0% | 0% | 0% | 0% | 7% | 0% | 0% | 0% | 0% | 0% | 18% | 0% | 3%
Fc1ccc(Nc2nccc(-c3c(-c4ccc(Cl)cc4)nn4ncccc34)n2)cc1F [GW829058] | 0% | 0% | 0% | 1% | 20% | 18% | 9% | 0% | 10% | 7% | 0% | 12% | 29% | 37% | 20% | 33% | 14% | 25% | 3% | 2%
Cn1ccc2ncnc(Oc3ccc(NC(=O)Nc4cccnc4)c(Cl)c3)c21 | 7% | 12% | 20% | 9% | 0% | 0% | 52% | 0% | 53% | 4% | 0% | 3% | 0% | 19% | 1% | 0% | 0% | 0% | 0% | 17%
FC(F)(F)c1ccc(-c2cc(-c3c[nH]nc3-c3ccccn3)ccn2)cc1 [GW599550] | 8% | 12% | 31% | 0% | 0% | 18% | 14% | 25% | 5% | 25% | 0% | 25% | 2% | 0% | 26% | 15% | 31% | 14% | 0% | 20%
O=C(Nc1ccccc1F)NC1CCN(c2ccnc(Nc3ccc(F)cc3)n2)C1 (stereo not shown) [GSK1379722] | 0% | 17% | 27% | 0% | 15% | 19% | 8% | 24% | 0% | 15% | 0% | 0% | 98.7% | 0% | 11% | 16% | 22% | 6% | 0% | 20%
FC(F)(F)c1ccc(-c2nn3ncccc3c2-c2ccnc(Nc3cccc(C(F)(F)F)c3)n2)cc1 [GW828205] | 0% | 0% | 0% | 1% | 0% | 0% | 0% | 26% | 0% | 25% | 0% | 0% | 0% | 0% | 0% | 0% | 0% | 16% | 0% | 0%
O=C(c1ccc(-c2cc(-c3c[nH]nc3-c3ccccn3)ccn2)cc1)N1CCCC1 [GW792479] | 4% | 0% | 12% | 7% | 0% | 43% | 5% | 10% | 0% | 19% | 1% | 9% | 5% | 0% | 0% | 0% | 0% | 13% | 0% | 0%
Cn1ccc2ncnc(Nc3ccc(Oc4cccc(Cl)c4)c(Cl)c3)c21 | 0% | 11% | 11% | 27% | 2% | 0% | 10% | 0% | 18% | 3% | 0% | 47% | 0% | 40% | 3% | 0% | 0% | 0% | 1% | 19%
Nc1nc(-c2ccccn2)c(-c2ccnc3ccccc23)s1 [GW548057] | 1% | 0% | 66% | 20% | 0% | 15% | 23% | 19% | 0% | 27% | 16% | 15% | 2% | 14% | 27% | 33% | 1% | 12% | 0% | 21%
O=C(Nc1ccccc1)Nc1ccc(Oc2ccc3nccn3n2)cc1 | 0% | 0% | 0% | 0% | 0% | 31% | 0% | 49% | 0% | 0% | 11% | 88% | 0% | 0% | 0% | 0% | 0% | 50% | 0% | 0%
COc1cc2c(Nc3cccc(NC(=O)c4ccccc4)c3)ncnc2cc1OCCCN1CCOCC1 [GSK223810] | 0% | 7% | 2% | 24% | 0% | 16% | 90.8% | 38% | 10% | 24% | 0% | 31% | 0% | 8% | 34% | 14% | 0% | 9% | 0% | 9%
c1ccc(-c2ccc3c(-c4ccnc(Nc5ccc6c(c5)OCCO6)n4)cnn3n2)cc1 [GW818941] | 0% | 1% | 17% | 8% | 0% | 20% | 1% | 37% | 15% | 12% | 3% | 9% | 0% | 0% | 28% | 10% | 5% | 33% | 0% | 10%
C[C@H]1CC[C@@H](C(=O)Nc2ccccc2)CN1c1cc(-c2ccc3c(N)n[nH]c3c2)nc(N)n1 [GSK2283293] | 0% | 8% | 2% | 20% | 10% | 6% | 0% | 42% | 8% | 31% | 0% | 0% | 6% | 0% | 9% | 18% | 0% | 6% | 0% | 12%
